{"source": "PubChem BioAssay (NCI)", "note": "Compounds without any hit were thinned out: in the full panel of roughly 83,000, 20% have a hit.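 Each cell line was grown in a 96-well plate and treated with one concentration of compound for 48 hours. Values below 10 were considered active.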 Unmarked numbers belong to inactive results. Calls of active or inactive are those of the source."}
{"system": "NCI-H23 lung", "test": "NCI-60 one-dose screen, 48 h (100 = growth as untreated, 0 = no growth, -100 = all killed)", "conditions": "10 µM unless noted", "description": "Growth inhibition of the NCI-H23 human Non-Small Cell Lung tumor cell line is measured as a screen for anti-cancer activity. Cells are grown in 96 well plates and exposed to the test compound for 48 hours. Compounds are tested at a single concentration, which is 10^-5 M for most compounds. The reported endpoint is percent growth (GI% or GIPRCNT), where numbers from 0 - 100% represent growth inhibition, and numbers from -100% - 0 represent cell death. For example, a value of 40 represents 60% growth inhibition. A value of 0 means no net growth occurred over the course of the experiment. A value of -40 indicates 40% of cells at the beginning of the experiment died by the end of the experiment. A value of -100 means all cells are dead at the end of the experiment.\nNCI-60 Human Tumor Cell Lines Screen was performed using the standard one-dose NCI protocol, which is described in more detail at https://dtp.cancer.gov/discovery_development/nci-60/default.htm.\nCompounds with GIPRCNT values below 10 were considered active. Activity score was based on GIPRCNT using the following formula: […]\nScore is 0 for GIPRCNT values of 100 or above, 50 for GIPRCNT values of 0, and 100 for GIPRCNT values of -100."}
{"smiles": "FC(F)(F)c1nn[nH]n1", "growth": "96.6%"}
{"smiles": "CN(C)c1nc(-c2cccs2)n2nc(-c3ccco3)cc2n1", "growth": "87.2%"}
{"smiles": "Clc1ccc(-c2cnc3nonc3n2)s1", "growth": "74.3%"}
{"smiles": "c1ccc2c(N=NSc3ncnc4nc[nH]c34)c3ccccc3nc2c1", "growth": "-8.68% (active)"}
{"smiles": "c1ccc2oc(-c3cnc4nonc4n3)cc2c1", "growth": "94.8%"}
{"smiles": "O=C(Nc1ccccc1)c1cc2ccccc2s1", "growth": "74.8%"}
{"smiles": "CC(C)(C)[Si](C)(C)OC1[C@@H](O[Si](C)(C)C(C)(C)C)[C@@H](CNC(=O)NC(=O)NC(=O)CCl)O[C@H]1n1cnc2c(NC(=O)Nc3ccccc3)ncnc21", "note": "(stereo not given in full)", "growth": "-35.6% (active)"}
{"smiles": "COc1ccc(-c2conc2-n2nc(-c3ccccc3)nc2-c2ccccc2)cc1", "growth": "98.3%"}
{"smiles": "C=C(COC(C)=O)[C@H]1CC/C(C)=C/CC/C(C)=C/CC[C@@]2(C)O[C@H]2C1", "growth": "106%"}
{"smiles": "CC(C)(C)c1ccc(C(=O)Nc2sc3cc(O)ccc3c2C(N)=O)cc1", "growth": "88.3%"}
{"smiles": "N/C(=N\\OC(=O)c1ccccc1)C(Cc1ccccc1)C(=O)NOC(=O)c1ccccc1", "note": "(stereo not given)", "growth": "46.6%"}
{"smiles": "COc1cc(OC)c(Cl)cc1N", "growth": "105%"}
{"smiles": "O=C(N/N=C/c1ccccc1O)c1ccncc1", "growth": "70.9%"}
{"smiles": "CCOC(=O)C1OC2(CCCC2)OC1C(=O)OCC", "note": "(stereo not given)", "growth": "103%"}
{"smiles": "O=C(CCl)N1c2ccccc2Oc2ccc3ccccc3c21", "growth": "-48.4% (active)"}
{"smiles": "COc1cc(/C=C/c2cc(/C=C/c3ccc(O)c(OC)c3)n(C(=O)c3ccccc3Br)n2)ccc1O", "growth": "17.7%"}
{"smiles": "Cc1ccc(C)c(NC(=O)c2sc3c(=O)[nH]cnc3c2C)c1", "growth": "93.4%"}
{"smiles": "COc1ccc(/C=C/C(=O)CCC(=O)O)cc1OC", "growth": "109%"}
{"smiles": "c1ccc(-c2nnn(-c3ccccc3)n2)cc1", "growth": "105%"}
{"smiles": "Cc1ccc2c(C)c3c(ccc4ccccc43)c[n+]2c1", "growth": "53.8%"}
{"smiles": "Oc1ccc(-c2nc3ccccc3s2)cc1CN(Cc1ccccn1)Cc1ccccn1", "growth": "17.5%"}
{"smiles": "N/C(=N\\O)c1ncc(-c2ccc(C(F)(F)F)cc2)c(NC2CCCCCC2)n1", "growth": "-78.9% [100 µM] (active)"}
{"smiles": "CS(=O)(=O)c1ccc(C(=O)N2N=C(c3ccccc3)CC2c2ccc3c(c2)OCO3)cc1", "note": "(stereo not given)", "growth": "101%"}
{"smiles": "Clc1cc(Cl)cc(-c2cnc3nonc3n2)c1", "growth": "77.3%"}
{"smiles": "Nc1c(N)c2ccccc2c2ccccc12", "growth": "98.4%"}
{"smiles": "O=C(Nc1cccc(-n2ccc3c(NC(=O)c4ccccc4)nccc32)c1)c1ccc(N2CCOCC2)c(C(F)(F)F)c1", "growth": "28.1%"}
{"smiles": "COc1ccc(-c2cc(C(=O)Nc3ccc(C)cc3)nc3[nH]c(=O)sc23)cc1", "growth": "75.4%"}
{"smiles": "N=C(N)c1ccc(NCCNc2ccc(C(=N)N)cc2)cc1", "growth": "85.9%"}
{"smiles": "CCN1C(=O)/C(=C/N2N=C(c3ccc(Cl)cc3)CC2c2ccc(OC)cc2)SC1=S", "note": "(stereo not given)", "growth": "98.3%"}
{"smiles": "COc1cnc2c(c1)C(=O)c1c-2n(CCCN2CCCC2)c(=O)c2cc(Cl)ccc12", "growth": "32.5%"}
{"smiles": "C=C1C(=O)O[C@H]2[C@H]1CC/C(COC(=O)NCc1cccc(OC)c1)=C\\CC[C@@]1(C)O[C@@H]21", "growth": "73.4%"}
{"smiles": "COc1ccc2nc(C)cc(Sc3nc4ccccc4s3)c2c1", "growth": "29.4%"}
{"smiles": "CCCCCCCCCCCCCCCC1=NC(C)(C)CN1C(C)C", "growth": "0.554% (active)"}
{"smiles": "CNC1=C([N+](=O)[O-])C(c2ccccc2O)C(C#N)=C(c2cccs2)O1", "note": "(stereo not given)", "growth": "99.1%"}
{"smiles": "CC(=O)NC1C(O[C@H]2C[C@H]3[C@@H]4CC=C5C[C@@H](O)CC[C@]5(C)[C@H]4CC[C@]3(C)[C@H]2[C@H](C)C(=O)CCC(C)C)OCC(O)C1O", "note": "(stereo not given in full)", "growth": "65.9%"}
{"smiles": "COc1cc(CN2CCC(N3CCCC3=O)c3ccccc32)cc(OC)c1OC", "note": "(stereo not given)", "growth": "63%"}
{"smiles": "COc1cc2c(=O)n(CCCN(C)C)c3c4cc[nH]c4ncc3c2cc1OC", "growth": "41.4%"}
{"smiles": "O=C1SCN(Cc2ccccc2)CN1Cc1ccccc1", "growth": "91.2%"}
{"smiles": "COc1cc2c(cc1OC)-c1cc(OC)c(OC)cc1C(CN(C)C)C2", "note": "(stereo not given)", "growth": "51.8% [100 µM]"}
{"smiles": "O=C(NO)c1ccc(CNc2cccc3nc(C4CC4)n(-c4ccccc4)c(=O)c23)cc1", "growth": "-48.4% (active)"}
